In all, about 47,000 compounds went through this assay and about 510 (1.1%) were called active. This is one part of a sample in which actives are shown more often than they occur. A number with no mark means an inactive call. Cut-off read from the data, not from the text of the source: active = inhibition above about 30%; inactive = the rest.

The target of the assay is Ubiquitin carboxyl-terminal hydrolase 10 (Homo sapiens) (UniProt Q14694). Nature of the assay: inhibitors of human USP10 deubiquitinase (AID 1645856). To be noted: purified USP10, Ub-rhodamine fluorescence, 60 min; at 20 µM; stronger effect = higher value.
Ubiquitin carboxyl-terminal hydrolase 10 (Homo sapiens), sequence (Q14694 whole entry, looked up): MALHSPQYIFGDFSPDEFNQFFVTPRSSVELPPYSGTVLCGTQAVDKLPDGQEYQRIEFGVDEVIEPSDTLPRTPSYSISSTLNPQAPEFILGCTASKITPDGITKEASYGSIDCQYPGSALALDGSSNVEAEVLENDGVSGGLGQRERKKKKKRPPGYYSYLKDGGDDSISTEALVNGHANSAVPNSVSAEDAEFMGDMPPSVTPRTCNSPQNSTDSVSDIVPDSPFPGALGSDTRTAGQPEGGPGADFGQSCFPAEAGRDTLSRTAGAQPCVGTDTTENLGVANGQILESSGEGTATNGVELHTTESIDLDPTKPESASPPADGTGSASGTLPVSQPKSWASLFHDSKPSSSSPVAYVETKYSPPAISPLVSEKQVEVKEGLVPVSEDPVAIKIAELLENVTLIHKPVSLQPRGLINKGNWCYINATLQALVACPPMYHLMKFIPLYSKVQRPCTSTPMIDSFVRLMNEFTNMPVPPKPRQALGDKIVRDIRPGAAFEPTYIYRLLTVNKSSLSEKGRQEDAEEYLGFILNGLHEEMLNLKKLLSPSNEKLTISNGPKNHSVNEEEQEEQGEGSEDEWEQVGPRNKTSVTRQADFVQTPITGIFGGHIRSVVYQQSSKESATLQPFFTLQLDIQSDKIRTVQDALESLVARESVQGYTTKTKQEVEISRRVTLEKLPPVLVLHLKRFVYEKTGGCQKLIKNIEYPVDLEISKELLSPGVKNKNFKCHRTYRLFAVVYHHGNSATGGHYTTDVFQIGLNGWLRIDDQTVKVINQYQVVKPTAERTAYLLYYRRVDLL
What is called inhibition is the change of the read-out against control, counted positive when it falls. On to `CCOc1cccc(C2CC(=O)Nc3c2c(C)nn3-c2nncc(-c3ccc(F)cc3)n2)c1` (stereo not given), for which the inhibition was 4.17%.

For `Cn1c(=O)c2c3c(cnc2n(C)c1=O)C(=O)CC(c1ccccc1)C3` (stereo not given), the inhibition was -1.08%.

Turning to `COc1ccc(-c2cc(C(=O)Nc3ncc(C)s3)c3ccccc3n2)cc1OC`, the inhibition was -3.26%.

Turning to `CCOC(=O)C1CCN(C(=O)c2cnc(Nc3ccc(C)c(Cl)c3)c3ccccc23)CC1`, the inhibition was 6.16%.

Turning to `Cc1nc2cc(-c3noc(-c4cnccn4)n3)ccc2n(C2CCCC2)c1=O`, the inhibition was -3.38%.

Regarding `COc1cccc(CNC(=O)c2nnn(CC(=O)Nc3cc(C)ccc3C)c2N)c1`, the inhibition was 29.8%.

Regarding `CC(C)Cc1cc(-c2nn3c(-c4ccccc4Cl)nnc3s2)n[nH]1`, the inhibition was 13.8%.

For the molecule `Cn1c(=O)n(C2CCN(C(=O)Cc3ccccc3)C2)c2ncncc21` (stereo not given), the inhibition is 0.307%.

On to `COC(=O)C1CCN(C(=O)CC[C@H]2CNC(=O)[C@@H]3[C@@H](CCN3Cc3ccc(C)cc3)N2C)CC1`, for which the inhibition was 1.61%.

On to `O=S(=O)(c1ccc(F)c(Cl)c1)N1CCC(N2CCOCC2)CC1`, for which the inhibition was 1.61%.

On to `CC1CCN(C(=O)C2CCN(C(=O)c3ccc4c(c3)nnn4C3CCCC3)CC2)CC1`, for which the inhibition is -0.291%.

`NC(=O)CCC(=O)N[C@H]1C[C@H]2CN(Cc3ccccc3)c3ccccc3CN2C1`: the inhibition was -7.81%.

With `COc1ccc(C(=O)N(c2ccccn2)c2ccccn2)cc1OC`, the inhibition is -0.245%.

For the molecule `CN1CC(=O)N(C2CCCNC2)Cc2c(NC3CCc4ccccc43)ncnc21` (stereo not given), the inhibition is -1.83%.

For `Cn1c(SCC(N)=O)nnc1-c1cc2ccccc2o1`, the inhibition is -1.83%.

`COc1cc(Cl)c(C)cc1Nc1ncnc2sccc12`: the inhibition was -4.4%.

On to `COc1cccc(C2c3[nH]c4ccccc4c3C[C@@H]3C(=O)N(CC4CCCO4)CC(=O)N23)c1` (stereo not given in full), for which the inhibition was -6.67%.

Consider `O=C(Cn1c(=O)n(Cc2ccc3c(c2)OCO3)c(=O)c2ccccc21)NCc1ccco1`, for which the inhibition was 25.6%.

On to `Cc1ccc(C2N=C(N3CCCCC3)Nc3nc(C)cc(=O)n32)cc1` (stereo not given), for which the inhibition is -10.2%.

Regarding `COCCCn1c(C(=O)NCC(=O)OC(C)C)cc2c(=O)n3cccc(C)c3nc21`, the inhibition is 3.16%.

With `CCCc1nc(-c2c(C)cc(C)nc2NC(=O)C2CCCCC2)no1`, the inhibition was -4.35%.

Consider `Cn1ccnc1C(NC(=O)c1ccncc1)c1ccc(F)c(F)c1` (stereo not given), for which the inhibition was -4.27%.

Consider `Cc1cccc(NS(=O)(=O)c2ccc3nnc(C)n3c2)c1`, for which the inhibition was -2.24%.

For `CC(CN1CCOCC1)OC(=O)c1ccc(C(C)(C)C)cc1` (stereo not given), the inhibition is 0.0972%.

As to `O=C(O)C1CCCN1C1=NS(=O)(=O)c2ccccc21` (stereo not given), the inhibition is 0.971%.

For the molecule `CC(=O)N1CCc2cc(C(O)CN3CCN(c4ccccc4)CC3)ccc21` (stereo not given), the inhibition was 1.48%.

Regarding `CCOc1ccc(NC(=O)Cn2cc(C(=O)c3ccc(Cl)cc3)c(=O)c3cc(OC)ccc32)cc1`, the inhibition is 27%.

For the molecule `CCOc1c(C)cnc2c1c(=O)n(CC(=O)N1CCC(C)CC1)c(=O)n2C`, the inhibition was -3.58%.

With `COc1ccccc1C1CC(c2c(O)n(C)c(=O)n(C)c2=O)=Nc2ccccc2S1` (stereo not given), the inhibition is 2.61%.

Turning to `COC(=O)c1ccccc1NC(=O)c1cnc2ccccn2c1=O`, the inhibition was 0.362%.

As to `Cc1cc(=O)n(CC(=O)NCc2ccccc2)c(N2CCCC2)n1`, the inhibition is -2.48%.

As to `CC(C)N1CCN(S(=O)(=O)c2cc(-c3nnc(C4CC4)o3)co2)CC1`, the inhibition was -5.2%.

For `COc1ccc(OC)c(NC(=O)CN2CCc3ccccc32)c1`, the inhibition is 0.258%.

Consider `O=C(NCc1cccnc1N1CCCCC1)c1nc2n(n1)-c1ccccc1S(=O)(=O)N2`, for which the inhibition is 17.3%.

For `CCc1nnc(-c2cc(S(=O)(=O)Nc3ccccc3F)c[nH]2)o1`, the inhibition is -2.11%.

Take `Cc1ccc(CNC(=O)CC(c2ccccc2)c2ccccc2)cc1`: the inhibition was 9.59%.

As to `CC1(C(N)=O)CN(Cc2ccnc(N3CCCC3)n2)CCO1` (stereo not given), the inhibition was -2.23%.

As for `Clc1cc2nc(N3CCN(c4ccccn4)CC3)c3nncn3c2cc1Cl`, the inhibition was -8.09%.

In the case of `CC(C)CC1NC(=O)C2(CCN(C(=O)Nc3ccc(Cl)c(Cl)c3)CC2)NC1=O` (stereo not given), the inhibition is 1.3%.

Take `CCn1c(=O)c(C(=O)N2CCN(c3cccc(C)c3)CC2)nc2cccnc21`: the inhibition is -3.06%.

Regarding `Cc1ccc(CC(=O)N2CCCC(c3ccncn3)C2)s1` (stereo not given), the inhibition is -2.71%.

As to `Cc1nccc(N2CCCC2c2cnc(-c3ncc[nH]3)cn2)n1` (stereo not given), the inhibition is -5.73%.

On to `Cc1ccc(-n2cc(-c3noc(C(=O)Nc4ccc(F)cc4C)n3)nn2)cc1`, for which the inhibition was 76.1% (active).

On to `Cc1cc(F)ccc1NC(=O)c1cc(C2CC2)n2nccc2n1`, for which the inhibition is -3.56%.

In the case of `Cc1ccc(NC(=O)COC(=O)C2CC(=O)N(c3cccc(C)c3C)C2)cc1` (stereo not given), the inhibition was -7.32%.

Turning to `COc1ccc(NS(=O)(=O)c2cc(NC(=O)/C=C/c3cccc(OC)c3)ccc2OC)cc1`, the inhibition is 0.326%.

Consider `COc1ccc(/C=C(\C(=O)N(C)C2CCCCC2)n2ccccc2=O)cc1`, for which the inhibition is -1.04%.

As to `N#Cc1ccc(NC(=O)Nc2cccn(Cc3ccccc3F)c2=O)cc1`, the inhibition is 42.6% (active).

Take `Cc1cc(Cl)cc(C)c1OCC(=O)NC1CCCc2ccccc21` (stereo not given): the inhibition is -1.09%.

Regarding `COc1cccc(NS(=O)(=O)c2ccc(-c3coc(C)n3)cc2)c1`, the inhibition is 2.04%.

Consider `Cc1cccc(C(=O)NCc2nnc3ccccn23)c1`, for which the inhibition was 5.59%.

Take `CCc1cccc(C)c1NC(=O)Cn1nc2ccc(C(=O)NCc3ccccc3)cn2c1=O`: the inhibition is 36% (active).

With `COc1cccc(C(O)c2ncc(-c3ccc4ccccc4c3)[nH]2)c1` (stereo not given), the inhibition was -5.14%.

For `CN1Cc2cccc(C(=O)N(C)c3nc4c(s3)CCc3occc3-4)c2C1=O`, the inhibition was -0.411%.

For the molecule `COc1cccc(NC(=O)C(Sc2cccc(NC(=O)c3ccccc3F)c2)c2ccccc2)c1` (stereo not given), the inhibition is 32.4% (active).

As to `CS(=O)(=O)c1ccc(-n2cc(-c3ccncn3)cn2)cc1`, the inhibition was -1.57%.

With `Cc1cccc(-c2nnc(-c3cccc(S(=O)(=O)N4CCCC4)c3)o2)c1`, the inhibition is 3.94%.

As for `CC1(C(=O)NC2CCCCCC2)Cc2ccccc2C(=O)N1C1CCCCC1` (stereo not given), the inhibition is 3.98%.

Take `CCOc1ccc(-c2noc(-c3nn(-c4cccc(OC)c4)ccc3=O)n2)cc1`: the inhibition is 7.86%.

Consider `CCc1nnc(CN2CCC(C3CCCCCN3C(=O)NC(C)C)CC2)o1` (stereo not given), for which the inhibition was -4.07%.

For `CN(c1ccc(F)cc1)c1ccc2ccc(C(=O)N3CCCC(O)C3)cn12` (stereo not given), the inhibition was -11.2%.

With `Cc1cc(=O)n(CC(=O)Nc2ccc3c(c2)OCO3)c2c1c(-c1ccccc1)nn2-c1ccccc1`, the inhibition is 25%.

On to `COc1ccc(-c2cc(C(=O)NCCCN3CCCC3=O)c3ccccc3n2)cc1OC`, for which the inhibition was -3.65%.

For the molecule `Cn1c(=O)[nH]c(=O)c2c1nc(N1CCCCCC1)n2CCCSc1nc2ccccc2s1`, the inhibition was 20.1%.

With `CCOC(=O)C1CCN(C(c2cccnc2)c2c(NC(C)=O)sc3c2CCCC3)CC1` (stereo not given), the inhibition is -3.05%.

In the case of `COc1ccc(C(O)Cc2nc3ccccc3n2Cc2ccc(Cl)cc2)cc1` (stereo not given), the inhibition is 1.15%.

Turning to `O=S(=O)(Cc1ccccc1)N1CCC2(CCN(Cc3cccc(F)c3)C2)C1` (stereo not given), the inhibition is -2.23%.

On to `COc1ccc(N2CC(c3nnc(NC(=O)CCc4ccccc4)s3)CC2=O)cc1` (stereo not given), for which the inhibition is 30.4% (active).

For the molecule `O=C(COc1ccc2ccccc2c1)NCc1nnnn1-c1ccc(Cl)cc1`, the inhibition is 6.45%.

Turning to `Cc1ccc(S(=O)(=O)N2CCCC(c3nc(-c4ccc(=O)[nH]c4)no3)C2)cc1` (stereo not given), the inhibition is 0.0273%.

Regarding `Cc1nn(-c2ccc(F)cc2)c(C)c1S(=O)(=O)NC1CC1`, the inhibition was -2.46%.

For the molecule `O=S(=O)(Nc1cccc(O)c1)c1ccc2oc3ccc(S(=O)(=O)Nc4cccc(O)c4)cc3c2c1`, the inhibition is 54.6% (active).

`O=C(Nc1cccc(Cl)c1)N(Cc1ccccc1)CC1CC=CCC1` (stereo not given): the inhibition was 16.3%.

In the case of `CC(NC(=O)c1nc2n(n1)-c1ccccc1S(=O)(=O)N2)c1cc2ccccc2o1` (stereo not given), the inhibition was 36.5% (active).

Regarding `Cc1ccc(CNC(=O)CCCn2c(=O)c3sccc3n(CC(=O)OCc3ccccc3)c2=O)cc1`, the inhibition was 53.7% (active).

As for `O=C(NC1CCCC1)c1ccc(N2CCOc3ccccc32)s1`, the inhibition was 0.616%.

Consider `Cn1c2c(c(=O)n(C)c1=O)[C@@H]1c3c(ccc4ccccc34)OC[C@@H]1CO2`, for which the inhibition is -4.17%.

As to `Cc1c(S(=O)(=O)Nc2ccc(F)cc2)cc(C(=O)N2CCCCC2)n1C`, the inhibition is 1.47%.

With `CC(C)n1c(C2CCN(C(=O)Nc3ccc4c(c3)CCC4)C2)nc2ccncc21` (stereo not given), the inhibition is 2.17%.

For the molecule `COc1ccc(NS(=O)(=O)c2cc(NC(=O)CC(=O)c3ccc([N+](=O)[O-])cc3)ccc2C)cc1`, the inhibition is 43.8% (active).

For `O=C(CCCn1c(=O)c2ccccc2n(Cc2ccccc2F)c1=O)NC1CCCC1`, the inhibition is 8.78%.

Turning to `Cc1ccc(N2CC(C(=O)N3CCC(C(=O)Nc4ccc(F)cc4F)CC3)CC2=O)cc1` (stereo not given), the inhibition is -5.34%.

Turning to `Cc1nn(-c2cccc(Cl)c2)c2c1C(C(=O)c1ccc3c(c1)OCCO3)CC(=O)N2` (stereo not given), the inhibition was -1.54%.

On to `Cc1ccc(CC(=O)N2CCN(C(=O)c3cc(-c4ccccn4)n[nH]3)CC2)cc1`, for which the inhibition is -1.22%.

In the case of `CSc1ncnc2c1sc1nc(-c3ccccc3)c3c(c12)CC(C)(C)OC3`, the inhibition was 0.0174%.

(Values after PubChem BioAssay AID1645856 (Buhrlage Lab, Dana-Farber Cancer Institute and Novartis …, 2021).)
